In the supplement of paper PMC10849652:
Targets with a hit are over-represented here; the source holds about 8,800 in all. About 0.5% of all pairs of compound and target were hits. Unmarked numbers belong to inactive results.

Experiments:
Experiment in all cases: log2 fold change, soluble protein after heating vs DMSO (PISA); higher = thermal stabilisation; K562 lysate, 10 uM; active = over 0.2 and 3.5 SD of the protein, either way, in both replicates (recomputed)
nilotinib = compound: Cc1cn(-c2cc(NC(=O)c3ccc(C)c(Nc4nccc(-c5cccnc5)n4)c3)cc(C(F)(F)F)c2)cn1 [nilotinib]
Outline: (§1)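 Values give the log-two fold change in thermal stability against solvent controls, from duplicates. Crude K562 extract at 1 mg/mL protein, made by dounce homogenisation in PBS pH 7.4 with 1 mM MgCl2, was treated with 10 μM compound for 30 min. After 3 min heating across 48°C-58°C, aliquots were pooled, adjusted to 0.5% NP-40 at 4°C and centrifuged at 21,000xg for 90 min. The supernatant was measured by TMTpro 16plex LC-MS/MS with channel sums equalised.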

[1] = compound: Cc1nc(Nc2n[nH]c3c2CN(C(=O)N[C@H](CN(C)C)c2ccccc2)C3(C)C)c2sccc2n1
Outline: as §1

dasatinib = compound: Cc1nc(Nc2ncc(C(=O)Nc3c(C)cccc3Cl)s2)cc(N2CCN(CCO)CC2)n1 [dasatinib]
Outline: as §1

[2] = compound: Cc1ncc(-c2ccnc(Nc3ccc(S(C)(=O)=O)cc3)n2)n1C(C)C
Outline: as §1

[3] = compound: Cn1cc(-c2ccc3c(c2)CCN3C(=O)Cc2cccc(C(F)(F)F)c2)c2c(N)ncnc21
Outline: as §1

quisinostat = compound: Cn1cc(CNCC2CCN(c3ncc(C(=O)NO)cn3)CC2)c2ccccc21 [quisinostat]
Outline: as §1

tipifarnib = compound: Cn1cncc1[C@@](N)(c1ccc(Cl)cc1)c1ccc2c(c1)c(-c1cccc(Cl)c1)cc(=O)n2C [tipifarnib]
Outline: as §1

[4] = compound: NC(=O)Nc1cc(-c2cccc(F)c2)sc1C(=O)N[C@H]1CCCNC1
Outline: as §1

[5] = compound: NC(=O)c1cnc(N[C@@H]2CCCC[C@@H]2N)nc1Nc1cccc(-n2nccn2)c1
Outline: as §1

[6] = compound: NC1(c2ccc(-c3nc4ccn5c(=O)[nH]nc5c4cc3-c3ccccc3)cc2)CCC1
Outline: as §1

[7] = compound: NCC(=O)Nc1ccc(-n2nc(C(F)(F)F)cc2-c2ccc3c(ccc4ccccc43)c2)cc1
Outline: as §1

vorinostat = compound: O=C(CCCCCCC(=O)Nc1ccccc1)NO [vorinostat]
Outline: as §1

silmitasertib = compound: O=C(O)c1ccc2c(c1)nc(Nc1cccc(Cl)c1)c1ccncc12 [silmitasertib]
Outline: as §1

[8] = compound: O=C1NC(=O)C(c2cnc3ccccn23)=C1c1cn2c3c(cc(F)cc13)CN(C(=O)N1CCCCC1)CC2
Outline: as §1

entospletinib = compound: c1cn2cc(-c3ccc4cn[nH]c4c3)nc(Nc3ccc(N4CCOCC4)cc3)c2n1 [entospletinib]
Outline: as §1

Chain of UniProt Q9UBV8 (Q9UBV8 whole entry, looked up): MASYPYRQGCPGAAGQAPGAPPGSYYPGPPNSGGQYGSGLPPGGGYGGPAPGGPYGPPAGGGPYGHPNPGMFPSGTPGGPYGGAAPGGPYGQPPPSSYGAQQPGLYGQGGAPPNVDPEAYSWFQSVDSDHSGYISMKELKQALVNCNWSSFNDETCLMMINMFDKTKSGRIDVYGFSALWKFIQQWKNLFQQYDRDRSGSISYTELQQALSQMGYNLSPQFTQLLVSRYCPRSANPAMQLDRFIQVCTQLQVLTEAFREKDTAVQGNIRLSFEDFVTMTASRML
Chain of UniProt Q9UNP9 (Q9UNP9 whole entry, looked up): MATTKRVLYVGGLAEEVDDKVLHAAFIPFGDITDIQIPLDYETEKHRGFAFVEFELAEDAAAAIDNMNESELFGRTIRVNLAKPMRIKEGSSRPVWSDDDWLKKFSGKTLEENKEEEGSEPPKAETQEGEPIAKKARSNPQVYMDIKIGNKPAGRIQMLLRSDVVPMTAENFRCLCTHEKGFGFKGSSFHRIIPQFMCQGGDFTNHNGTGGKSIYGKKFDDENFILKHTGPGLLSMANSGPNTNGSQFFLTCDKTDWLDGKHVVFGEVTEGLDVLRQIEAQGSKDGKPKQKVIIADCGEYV
Chain of UniProt P09884 (P09884 whole entry, looked up): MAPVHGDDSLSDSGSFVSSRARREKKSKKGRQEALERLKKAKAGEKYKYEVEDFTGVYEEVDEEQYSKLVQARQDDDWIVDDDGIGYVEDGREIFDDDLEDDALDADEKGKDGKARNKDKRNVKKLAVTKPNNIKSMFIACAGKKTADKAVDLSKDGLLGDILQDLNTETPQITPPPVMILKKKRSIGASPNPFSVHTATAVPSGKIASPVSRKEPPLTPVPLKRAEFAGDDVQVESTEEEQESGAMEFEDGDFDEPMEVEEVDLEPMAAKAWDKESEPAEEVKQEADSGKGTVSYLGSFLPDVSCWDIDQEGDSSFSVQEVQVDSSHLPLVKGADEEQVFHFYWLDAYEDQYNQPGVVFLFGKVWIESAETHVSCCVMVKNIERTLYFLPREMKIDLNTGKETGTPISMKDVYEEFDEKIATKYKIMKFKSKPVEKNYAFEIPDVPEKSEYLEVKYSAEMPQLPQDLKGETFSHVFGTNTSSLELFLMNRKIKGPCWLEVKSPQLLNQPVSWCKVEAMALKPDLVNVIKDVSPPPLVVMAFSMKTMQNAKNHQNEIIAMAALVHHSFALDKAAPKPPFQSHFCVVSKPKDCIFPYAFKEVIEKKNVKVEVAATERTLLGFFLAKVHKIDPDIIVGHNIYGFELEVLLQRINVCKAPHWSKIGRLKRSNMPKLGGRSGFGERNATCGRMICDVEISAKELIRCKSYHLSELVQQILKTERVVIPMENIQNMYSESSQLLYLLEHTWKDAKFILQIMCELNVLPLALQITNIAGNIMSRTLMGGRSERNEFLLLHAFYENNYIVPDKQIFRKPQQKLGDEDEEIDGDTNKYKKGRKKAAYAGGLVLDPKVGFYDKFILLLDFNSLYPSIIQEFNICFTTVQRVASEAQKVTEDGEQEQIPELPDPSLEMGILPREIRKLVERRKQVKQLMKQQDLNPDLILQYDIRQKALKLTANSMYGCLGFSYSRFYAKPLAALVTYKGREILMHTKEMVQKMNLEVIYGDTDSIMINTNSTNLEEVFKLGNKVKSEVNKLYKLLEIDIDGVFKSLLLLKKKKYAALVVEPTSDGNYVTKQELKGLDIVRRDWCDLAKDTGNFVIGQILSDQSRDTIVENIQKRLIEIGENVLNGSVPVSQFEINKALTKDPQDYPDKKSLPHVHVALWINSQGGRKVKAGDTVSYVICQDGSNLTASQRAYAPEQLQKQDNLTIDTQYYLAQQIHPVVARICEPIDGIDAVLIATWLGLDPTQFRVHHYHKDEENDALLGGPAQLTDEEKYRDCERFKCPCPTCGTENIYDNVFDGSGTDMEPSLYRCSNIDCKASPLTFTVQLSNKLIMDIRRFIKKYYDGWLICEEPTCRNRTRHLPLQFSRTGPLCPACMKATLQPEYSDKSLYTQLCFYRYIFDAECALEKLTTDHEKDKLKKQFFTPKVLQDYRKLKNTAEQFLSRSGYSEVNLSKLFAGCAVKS
Chain of UniProt Q9H0N5 (Q9H0N5 whole entry, looked up): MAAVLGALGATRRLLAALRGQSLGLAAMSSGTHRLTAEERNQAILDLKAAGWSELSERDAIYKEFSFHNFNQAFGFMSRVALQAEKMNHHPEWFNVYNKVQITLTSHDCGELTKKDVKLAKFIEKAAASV
Chain of UniProt Q15054 (Q15054 whole entry, looked up): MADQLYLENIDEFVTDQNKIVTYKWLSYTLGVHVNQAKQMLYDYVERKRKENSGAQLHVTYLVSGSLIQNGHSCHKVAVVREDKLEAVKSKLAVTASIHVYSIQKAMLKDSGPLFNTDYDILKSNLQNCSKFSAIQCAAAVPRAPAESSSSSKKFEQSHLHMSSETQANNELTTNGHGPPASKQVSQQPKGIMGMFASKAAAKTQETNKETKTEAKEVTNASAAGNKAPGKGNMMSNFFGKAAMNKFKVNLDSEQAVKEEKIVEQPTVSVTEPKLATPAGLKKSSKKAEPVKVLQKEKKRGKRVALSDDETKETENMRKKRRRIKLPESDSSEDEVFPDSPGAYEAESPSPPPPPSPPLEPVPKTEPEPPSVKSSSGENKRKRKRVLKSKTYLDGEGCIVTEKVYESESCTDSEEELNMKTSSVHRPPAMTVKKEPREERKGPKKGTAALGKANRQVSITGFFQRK
Chain of UniProt P45877 (P45877 whole entry, looked up): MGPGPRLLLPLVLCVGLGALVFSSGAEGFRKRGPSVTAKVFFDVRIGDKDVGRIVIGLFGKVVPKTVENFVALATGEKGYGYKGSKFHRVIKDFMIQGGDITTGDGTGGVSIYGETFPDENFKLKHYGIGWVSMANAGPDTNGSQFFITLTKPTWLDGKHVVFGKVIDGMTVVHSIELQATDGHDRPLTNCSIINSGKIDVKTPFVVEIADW
Chain of UniProt Q99755 (Q99755 whole entry, looked up): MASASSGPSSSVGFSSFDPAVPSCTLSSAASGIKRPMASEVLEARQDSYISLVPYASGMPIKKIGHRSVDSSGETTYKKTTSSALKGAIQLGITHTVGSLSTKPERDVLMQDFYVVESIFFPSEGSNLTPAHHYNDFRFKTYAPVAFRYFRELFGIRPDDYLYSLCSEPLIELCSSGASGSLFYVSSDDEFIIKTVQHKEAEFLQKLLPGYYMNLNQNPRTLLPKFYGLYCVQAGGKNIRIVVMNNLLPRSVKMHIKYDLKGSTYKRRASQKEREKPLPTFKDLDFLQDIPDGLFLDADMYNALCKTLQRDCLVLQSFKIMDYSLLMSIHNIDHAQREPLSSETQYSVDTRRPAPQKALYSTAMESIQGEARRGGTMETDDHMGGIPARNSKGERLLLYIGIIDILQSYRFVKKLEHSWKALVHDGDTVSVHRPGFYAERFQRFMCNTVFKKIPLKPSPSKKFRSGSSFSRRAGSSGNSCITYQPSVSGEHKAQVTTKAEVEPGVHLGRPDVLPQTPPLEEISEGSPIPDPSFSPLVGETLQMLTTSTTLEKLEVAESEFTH
Chain of UniProt Q03393 (Q03393 whole entry, looked up): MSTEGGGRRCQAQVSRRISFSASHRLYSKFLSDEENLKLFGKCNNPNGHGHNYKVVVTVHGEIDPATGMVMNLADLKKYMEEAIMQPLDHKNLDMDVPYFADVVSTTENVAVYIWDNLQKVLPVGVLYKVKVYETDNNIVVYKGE
Chain of UniProt P67775 (P67775 whole entry, looked up): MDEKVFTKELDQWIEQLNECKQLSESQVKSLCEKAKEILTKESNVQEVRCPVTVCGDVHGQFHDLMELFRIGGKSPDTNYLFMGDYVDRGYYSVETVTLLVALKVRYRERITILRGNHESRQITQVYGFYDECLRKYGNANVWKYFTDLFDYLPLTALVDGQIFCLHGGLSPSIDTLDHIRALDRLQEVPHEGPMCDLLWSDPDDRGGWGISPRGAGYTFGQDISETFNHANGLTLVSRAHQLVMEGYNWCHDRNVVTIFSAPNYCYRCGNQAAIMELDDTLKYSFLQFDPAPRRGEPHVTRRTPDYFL
Chain of UniProt Q8NA72 (Q8NA72 whole entry, looked up): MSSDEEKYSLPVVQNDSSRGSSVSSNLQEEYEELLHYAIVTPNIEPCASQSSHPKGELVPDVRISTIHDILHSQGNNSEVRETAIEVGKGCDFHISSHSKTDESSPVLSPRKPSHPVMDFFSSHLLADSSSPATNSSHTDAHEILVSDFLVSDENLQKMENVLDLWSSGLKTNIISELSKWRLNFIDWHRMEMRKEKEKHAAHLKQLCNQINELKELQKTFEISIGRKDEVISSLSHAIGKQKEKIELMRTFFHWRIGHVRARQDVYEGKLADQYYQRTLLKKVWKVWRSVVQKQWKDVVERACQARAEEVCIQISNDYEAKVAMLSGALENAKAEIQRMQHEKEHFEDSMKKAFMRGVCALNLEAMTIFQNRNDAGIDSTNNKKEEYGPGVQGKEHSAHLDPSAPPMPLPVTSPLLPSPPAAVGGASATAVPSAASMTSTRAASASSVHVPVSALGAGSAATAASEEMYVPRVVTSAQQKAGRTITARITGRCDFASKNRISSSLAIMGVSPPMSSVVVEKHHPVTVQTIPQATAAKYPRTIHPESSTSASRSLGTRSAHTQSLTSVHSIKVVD
Chain of UniProt P48426 (P48426 whole entry, looked up): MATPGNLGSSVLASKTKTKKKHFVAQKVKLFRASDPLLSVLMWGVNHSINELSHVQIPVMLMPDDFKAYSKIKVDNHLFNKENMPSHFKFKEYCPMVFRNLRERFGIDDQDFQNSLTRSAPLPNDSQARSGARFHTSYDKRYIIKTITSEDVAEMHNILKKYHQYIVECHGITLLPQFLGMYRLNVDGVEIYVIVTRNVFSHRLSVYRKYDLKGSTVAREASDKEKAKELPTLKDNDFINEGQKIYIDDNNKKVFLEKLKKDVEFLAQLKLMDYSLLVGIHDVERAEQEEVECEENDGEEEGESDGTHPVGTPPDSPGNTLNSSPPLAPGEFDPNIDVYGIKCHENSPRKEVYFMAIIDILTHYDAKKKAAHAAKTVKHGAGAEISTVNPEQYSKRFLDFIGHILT

Target	log2 fold change (nilotinib)	log2 fold change [1]	log2 fold change (dasatinib)	log2 fold change [2]	log2 fold change [3]	log2 fold change (quisinostat)	log2 fold change (tipifarnib)	log2 fold change [4]	log2 fold change [5]	log2 fold change [6]	log2 fold change [7]	log2 fold change (vorinostat)	log2 fold change (silmitasertib)	log2 fold change [8]	log2 fold change (entospletinib)
PTS (UniProt Q03393)	0.172	0.024	0	-0.018	0.082	-0.083	0.112	0.126	0.006	-0.077	0.053	0.006	0.009	-0.151	0.032
PPP1R11 (UniProt O60927)	-0.03	0.035	-0.051	0.074	-0.055	-0.131	-0.001	0.01	-0.067	0.078		-0.31 (active)	0.034	0.028	-0.029
PPIE (UniProt Q9UNP9)	-0.027	0.017	-0.017	-0.01	-0.016	-0.091	-0.003	-0.018	0.04	-0.034	0.024	0.096	0.035	-0.045	-0.036
PEF1 (UniProt Q9UBV8)	0.026	0.013	0.012	-0.015	-0.004	0.08	0.028	-0.018	0.005	0.011	-0.186	0.467 (active)	-0.005	-0.008	-0.009
POLA1 (UniProt P09884)	-0.022	-0.01	0.011	0.017	0.009	-0.028	-0.001	0.029	0.001	0.008	0.009	-0.293 (active)	-0.019	0.006	-0.016
PPP3CA isoform 2 (UniProt Q08209)	0.241 (active)	0.121	0.027	-0.082	-0.03	-0.051	0.037	0.048	-0.005	-0.002	0.006	0.042	0.014	-0.025	0.066
PITRM1 isoform 2 (UniProt Q5JRX3)	0.014	-0.035	0.011	-0.021	-0.002	0.021	0.013	0.005	0	-0.008	0.003	0.111	0.006	-0.011	0.002
PCBD2 (UniProt Q9H0N5)	0.01	-0.045	0.011	-0.063	0.051	-0.08	-0.101	0.033	0.069	-0.066	0.008	0.034	0.01	-0.006	0.003
POLD3 (UniProt Q15054)	0.03	-0.014	-0.002	0.029	0.007	-0.049	0.002	0.013	0.018	-0.027	0.045	-0.335 (active)	-0.02	-0.03	0.011
PRKCSH (UniProt K7ELL7)	-0.013	-0.163	0.014	0.125	-0.015	0.04	0.024	0.024	-0.032	-0.031	0.132	0.109	0.016	0.016	-0.097
PIP4K2A (UniProt P48426)	0.041	-0.006	0.068	0.141	0.046	-0.001	-0.062	0.039	-0.012	-0.056	0.027	0.024	0.225	0.007	-0.029
PPP2R5C isoform 5 (UniProt Q13362)	0.016	0.003	-0.053	0.022	-0.005	0.016	0.074	0.032	0.059	-0.019	0.002	0.049	0.019	0.022	0.011
POC5 (UniProt Q8NA72)	0.01	0.058	-0.159	0.09	-0.081	0.007	0.005	-0.005	-0.128	0.034	-0.128	-0.36 (active)	-0.021	0.02	-0.184
PIM1 isoform 2 (UniProt P11309)	0.059	-0.025	-0.033	0.063	0.112	-0.085	0.061	0.038		-0.146	0.098	-0.188	0.212	0.019	0.008
PDE4DIP isoform 4 (UniProt Q5VU43)	-0.026	0.004	0.007	-0.015	-0.029	-0.083	-0.032	-0.018	-0.034	-0.011	0.077	0.029	-0.029	0.057	-0.025
PKN1 isoform 2 (UniProt Q16512)	-0.014	-0.098	-0.14	-0.002	0	0.102	0.009	-0.128	-0.054	-0.004	0.002	-0.131	-0.012	-0.138	-0.009
PPP2CA (UniProt P67775)	-0.009	0.037	0.017	0.009	0.057	0.185	0.024	-0.093	-0.008	0.023	-0.079	0.076	-0.021	-0.004	0
PIP5K1A (UniProt Q99755)	-0.091	0.011	-0.137	-0.082	0.033	-0.165	0.032	0.034	-0.041	0.01		-0.014	-0.033	0.047	
PRADC1 (UniProt Q9BSG0)	0.1	-0.1	0.019	-0.047	0.053	-0.007	0.296	-0.031	-0.016	0.013		0.07	-0.041	-0.012	
PPIC (UniProt P45877)	-0.112	0.069	0.037	-0.02	-0.036	-0.063	0.145	0.206		-0.045	0.12	0.044	0.021	0.262	
PPIL3 (UniProt Q9H2H8)	0.121	0.023	-0.049	0.176	-0.032	0.017	-0.028	-0.025	-0.054	-0.051	0.084	-0.155	-0.022	0.029	-0.016
